Screens deposited in PubChem BioAssay by several laboratories.
Most compounds without a hit are left out; they make up all but 11% or so of the library.
Autophagy HCS = autophagy modulation, high-content screen; MEF GFP-LC3 puncta imaging; test concentration mostly 10 µM; 0.98% of 190,000 active; AID 463193; calls only at 10 µM (by protocol);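 active = percentage of spot-positive cells more than 3 SD above its plate mean, without a fluorescence outlier flag or 80% toxicity; inconclusive = no clear call, values can overlap the other calls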;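 also: spot-positive cell cutoff set from DMSO-treated cells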
Insulin prom inh = TRM-6 insulin promoter activity inhibition; TRM-6 cells (human fetal islet line), insulin promoter-eGFP reporter, imaging; reporter expression induced with tamoxifen; AID 1273; 0.9% of 130,000 active; inhibition, % at 2 µM;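 active = inhibition above the mean plus 3 SD, with well images judged a real hit on visual review, cut at about 60% in these data, passing the limit was not always enough; inconclusive = inhibition over the cutoff but images rejected on review; inactive = inhibition not above the cutoff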
L major viab = inhibitors of Leishmania major promastigote growth. Leishmania major promastigotes, resazurin fluorescence viability. inhibition, % at 10 µM. 9% of 200,000 active; in the data active = inhibition above about 50%;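 also: promastigotes grown with compound for 44 hours at 28 °C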
WT yeast gro inh = growth inhibition of WT yeast, mitochondrial fusion screen; inhibition, % at 10 µM; mitochondrial fusion phenotypic screen, WT strain; AID 1362; 2.1% of 190,000 active; in the data active = inhibition above about 58%; tested in S. cerevisiae
Insulin prom up = MIN6 insulin promoter up-regulation | MIN6 insulin promoter-GFP reporter, high-content imaging; stronger effect = higher value | z-score at 5 µM | 0.3% of 190,000 active | AID 1625;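 active = z-score above 3 at 5 µM with at least 500 cells counted in the well; inconclusive = wells under 500 cells, flagged as cytotoxic or low count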
* marks the source's active call; other numbers are inactive results; i = inactive; ? = inconclusive; . = no result shown; + = active, no number.

SMILES	Autophagy HCS	Insulin prom inh	L major viab	WT yeast gro inh	Insulin prom up
NC(=S)Nc1cc2ccccc2c2ccccc12	i	-10	-5	21	-0.29
Cc1cc(C(=O)OC(C(=O)Nc2cccc(C(F)(F)F)c2)c2ccccc2)c(C)o1 (stereo not given)	i	19	20	48	-0.41
CC1CN(S(=O)(=O)c2cccc(C(=O)NN3CCN(C)CC3)c2)CC(C)O1 (stereo not given)	i	.	-5	7	-0.25
CCN(Cc1ccccc1)S(=O)(=O)c1cc(C(=O)NC(C)C2CC3CCC2C3)ccc1OC (stereo not given)	i	-69	84*	-28	-1.1
Cc1ccc(C2NC(=S)NC3=C2C(=O)CC(C)(C)C3)cc1 (stereo not given)	i	.	5	-11	-1
CC(=O)c1cccc(NC(=O)c2ccc(N(Cc3ccc(C)cc3)S(C)(=O)=O)cc2)c1	i	-27	53*	23	.
COc1ccc(Nc2cnn(-c3nc4ccccc4s3)c(=O)c2Cl)cc1	i	7	51*	77	-0.24
Clc1ccc2c(N/N=C/c3cccnc3)ccnc2c1	i	93*	100*	28	-0.3
COc1ccc(OC)c(/C=C/C(=O)OCC(=O)c2c(N)n(C)c(=O)n(C)c2=O)c1	i	55	-3	-39	.
COc1cc2c3nnc(-c4ccc(F)cc4)c-3cn(Cc3ccccc3F)c2cc1OC	+	i	-4	-54	6.3*
O=C(CCCCCNc1nc(=S)[nH]c2ccccc12)N1CCN(c2ccccn2)CC1	i	21	57*	3	-0.64
C/C(=N\NC(=S)NCc1ccccc1)c1ccc2ccccc2c1	i	-50	44	64*	1
CCCCc1ccc(NC(=S)NCCc2ccc(F)cc2)cc1	i	5	17	68*	0.48
COc1cc(CNCCNC(=O)c2nonc2N)ccc1OCc1ccc(Cl)nc1	i	.	35	-15	0.12
O=C(O)c1ccc(NC2=C/C(=N/S(=O)(=O)c3ccccc3)c3ccccc3C2=O)cc1	i	.	100*	48	0.72
COc1ccc(/C=N/NC(=O)CN2CCCc3ccccc32)c(OC)c1	.	.	.	.	-0.49
COc1cccc(-c2nc(-c3ccccc3)no2)c1	i	44	1	15	-0.83
C[n+]1nc(Nc2cccc3ccccc23)sc1-c1ccc(C(=O)O)cc1	.	.	.	.	-0.14
COc1ccc2cc(C(c3nnnn3Cc3ccccc3)N3CCCCCC3)c(=O)[nH]c2c1 (stereo not given)	i	0	36	.	-1.2
C=C(C)CNC(=S)N/N=C1\CCCCc2ccccc21	i	.	99*	65*	1.6
COc1ccccc1N(CC(O)Cn1nc(C)cc1C)S(=O)(=O)c1ccccc1 (stereo not given)	i	.	3	8	-0.09
O=C(CCNc1cccc(C(F)(F)F)c1)c1ccco1	i	3	85*	-2	0
CCn1c2ccccc2c2nnc(SCC(=O)Nc3cc(C)on3)nc21	i	-43	0	-2	4*
CCc1cccc(OCCOCCN2CCCC2)c1	i	-229	97*	-9	.
COCC(C)NC(=S)NCCc1ccc(Cl)cc1Cl (stereo not given)	i	9	3	61*	.
SMILES	Autophagy HCS	Insulin prom inh	L major viab	WT yeast gro inh	Insulin prom up
CCCCOc1ccc(-c2cc(C(F)(F)F)c(C#N)c(SCC(=O)O)n2)cc1	+	.	-6	-17	.
Cc1ccsc1C(=O)Nc1nnc(-c2ccco2)o1	i	.	88*	2	0.05
Cc1ccc(C2NC(c3ccc(C)cc3)C(C)C(=NO)C2C)cc1 (stereo not given)	i	29	8	83*	.
CN1CC=C2C(C#N)=C(N)C(C#N)(C#N)C(c3cccc(Cl)c3Cl)C2C1 (stereo not given)	+	-212	17	10	.
O=C(O)CC1S/C(=N/N=C/c2ccc(-c3ccccc3[N+](=O)[O-])o2)NC1=O (stereo not given)	i	.	100*	-31	1
COc1ccc(-c2nc3c(n2O)CCCC3=O)cc1OC	i	.	9	60*	-0.09
Cc1ccc(N2C(=O)c3ccccc3C2=O)cc1C	i	-17	-7	7	0.18
O/N=C/c1ccccc1OCc1ccc(Cl)cc1	i	17	7	22	0.49
CCOC(=O)c1cnc(-n2nc(C)cc2C)nc1NNc1cc(-c2ccccc2)nc(C)n1	i	-100	100*	-3	-2
Cc1cc(NC(=S)Nc2ccccc2)ccc1Br	i	.	97*	-5	-0.39
O=C(O)CC(=O)Nc1ccccc1	i	0	-7	1	.
